Bioassay records: PubChem, The Scripps Research Institute Molecular Screening Center
ssDAF12 agonist: activators of S. stercoralis DAF-12 nuclear receptor | HEK293 ssDAF-12/GRIP1 lit1-tk-luc reporter, luminescence; % of 3 µM dafachronic acid response | activation, % at 6.8 µM | hit rate 1% among 370,000 | AID 652126;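 active = activation above the mean over all tested compounds plus 3 SD, cut at about 0.9% in these data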;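 note: 0% = DMSO-only wells and 100% = 3 µM delta7-dafachronic acid wells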
hgDAF12 agonist: agonists of H. glycines DAF-12 nuclear receptor. activation, % at 6.8 µM. HEK293 GAL4-hgDAF12 UAS-luciferase reporter, agonist luminescence; normalized to butyrate control. hit rate 1.8% among 370,000;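 active = activation above a cutoff set at the mean of all screened compounds plus 3 SD, cut at about 10% in these data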;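 note: 0% = DMSO wells and 100% = sodium butyrate wells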
DAX1 inh-1: inhibits human nuclear receptor DAX1. P51843. HEK293 Gal4-DAX1 luciferase reporter, luminescence. inhibition, % at 6.75 µM. hit rate 0.99% among 340,000;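 active = inhibition above the mean over all tested compounds plus 3 SD, cut at about 4.2% in these data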;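 note: 0% = DAX1-transfected cells with DMSO and 100% = empty-vector control cells with DMSO; inhibition shows as a rise in luminescence from relieved DAX1 repression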
hcDAF-12 act: H. contortus DAF-12 activation, primary screen; HEK293 hcDAF-12 lit1-tk-luc reporter, luminescence; 0% DMSO, 100% Δ7-dafachronic acid; activation, % at 6.8 µM; hit rate 1.4% among 370,000;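 active = activation above the mean of all tested compounds plus 3 SD, cut at about 5.5% in these data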;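 note: 100% = response to 3 µM Δ7-dafachronic acid high control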
DAX1 inh-2: inhibitors of DAX1 repression of SF-1 activated StAR promoter; AID 652010; HEK293T StAR-luciferase reporter, SF-1/DAX-1 repression relief; hit rate 1.1% among 370,000; inhibition, % at 6.8 µM;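 active = inhibition above the mean over all tested compounds plus 3 SD, cut at about 3.6% in these data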;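 note: 0% = DAX-1 cells with DMSO and 100% = cells lacking DAX-1 with DMSO; higher inhibition means more luminescence from relief of DAX-1 repression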
DAX1 inh confirm: confirmation of human DAX1 (NR0B1) inhibitors. shares compounds with DAX1 inh-2. HEK293T StAR-promoter luciferase reporter, SF-1/DAX-1 repression. inhibition, % at 6.8 µM. hit rate 87% among 2,400;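 active = inhibition above the average of every tested compound plus 3 SD, cut at about 3.8% in these data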;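 note: 0% = DAX-1 cells with DMSO and 100% = no DAX-1 control cells with DMSO; active compounds raise luminescence by relieving repression of the StAR reporter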
Target sequence (P51843 whole entry, looked up): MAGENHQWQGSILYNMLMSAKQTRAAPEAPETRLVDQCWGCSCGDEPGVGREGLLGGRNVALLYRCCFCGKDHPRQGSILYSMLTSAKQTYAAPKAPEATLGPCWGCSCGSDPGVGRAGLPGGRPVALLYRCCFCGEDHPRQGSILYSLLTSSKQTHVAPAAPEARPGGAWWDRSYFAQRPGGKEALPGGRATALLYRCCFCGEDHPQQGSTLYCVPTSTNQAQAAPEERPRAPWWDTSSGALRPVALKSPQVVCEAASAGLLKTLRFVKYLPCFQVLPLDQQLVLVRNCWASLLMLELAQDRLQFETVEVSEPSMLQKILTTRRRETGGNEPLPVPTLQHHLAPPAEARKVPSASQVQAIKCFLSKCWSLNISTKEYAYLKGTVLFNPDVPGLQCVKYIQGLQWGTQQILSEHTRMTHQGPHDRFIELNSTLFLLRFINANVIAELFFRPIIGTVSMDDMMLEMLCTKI
SF1 mutant ctr: nonselective inhibitor or artifact in SF-1 mutant DAX1 counter-screen; shares compounds with DAX1 inh-2; HEK293 StAR-luciferase, SF-1 AF2 mutant, luminescence; hit rate 78% among 2,400; inhibition, % at 6.8 µM;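 active = inhibition above the mean of all tested compounds plus 3 SD, cut at about 3% in these data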;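 note: 0% = DAX-1 transfected cells with DMSO and 100% = cells without DAX-1 with DMSO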
LXRb hcDAF ctr: LXR-beta agonism as hcDAF-12 counter-screen | shares compounds with hcDAF-12 act | HEK293 Gal4-LXR tk-luc reporter, luminescence, 24 h; normalized: DMSO 0%, positive control 100% | activation, % at 6.8 µM | 3,400 tested, under 10 active;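 active = mean percent activation of the reporter above a cutoff set as the average over tested compounds plus their standard deviation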
hcDAF12 ag: confirmation of H. contortus DAF-12 agonists; shares compounds with hcDAF-12 act; HEK293 hcDAF-12 lit1-tk-luc reporter, luminescence; % of Δ7-dafachronic acid response; activation, % at 6.8 µM; hit rate 61% among 3,400;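 active = mean activation across triplicate tests above the threshold derived from the earlier primary screen, cut at about 5.5% in these data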;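 note: 0% = DMSO only wells and 100% = 3 µM Δ7-dafachronic acid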
hgDAF12 ag: confirmation of H. glycines DAF-12 agonists. hit rate 80% among 3,300. HEK293 GAL4-hgDAF12 luciferase reporter, agonist mode; percent of butyrate response. activation, % at 6.8 µM. shares compounds with hgDAF12 agonist;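 active = mean activation over triplicate wells above the hit cutoff derived from the earlier primary screen, cut at about 11% in these data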;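 note: 0% = DMSO low control and 100% = 2 mM sodium butyrate high control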
LXRb DAF12 ctr: activates human LXR-beta, counter-screen for DAF-12 agonists. shares compounds with hgDAF12 agonist. HEK293 Gal4-LXR luciferase reporter, 24 h. activation, % at 6.8 µM. 3,300 tested, under 10 active;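 active = mean activation of the triplicate above a set limit carried over from the primary screen, none filed active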
Active calls of the source: *; . = not tested or not shown. Compounds with a hit are over-represented: about 4.1% of the library has one in this group of screens.

SMILES	ssDAF12 agonist	hgDAF12 agonist	DAX1 inh-1	hcDAF-12 act	DAX1 inh-2	DAX1 inh confirm	SF1 mutant ctr	LXRb hcDAF ctr	hcDAF12 ag	others
Cc1ccc(C(=O)CSc2cc(C)[nH]c(=O)n2)cc1	0.4	14.6*	5.0*	3.2	11.8*	11.4*	8.3*	.	.	hgDAF12 ag=15.7*;LXRb DAF12 ctr=0.6
Cc1ccc2nc(-c3ccc(NC(=S)NCC(C)(C)CN(C)C)cc3)sc2c1	-0.3	18.4*	12.7*	7.8*	4.0*	.	.	0.6	4.1	hgDAF12 ag=13.2*;LXRb DAF12 ctr=0.7
Cc1nc2ccc(-c3nc4ccccc4[nH]3)cc2[nH]1	0.4	19.2*	0.1	8.3*	5.6*	12.1*	6.4*	1.4	8.1*	hgDAF12 ag=19.1*;LXRb DAF12 ctr=0.8
COc1ccc(Cn2ccc3ccc(-c4ccc5ccn(Cc6ccc(OC)cc6)c5c4)cc32)cc1	-0.1	1.3	.	0.0	-1.1	.	.	.	.
Cc1ccc(Cc2c(-c3ccc(C)cc3)nc3cc(C)ccn23)cc1	-0.2	17.8*	2.1	1.9	6.2*	2.0	0.5	.	.	hgDAF12 ag=3.5;LXRb DAF12 ctr=0.3
Cc1ccc2nc(-c3ccc(F)cc3)c(Cc3ccccn3)n2c1	0.4	14.4*	.	8.6*	9.3*	8.1*	6.7*	0.5	1.2	hgDAF12 ag=11.2*;LXRb DAF12 ctr=0.8
COc1cccc2nc3cc(C)c(C)cc3nc12	0.7	18.0*	-0.8	7.5*	1.9	.	.	1.4	12.4*	hgDAF12 ag=18.4*;LXRb DAF12 ctr=1.1
C=CCN1[C@H](CO)[C@H](c2ccc(C#CC3(O)CCCC3)cc2)[C@@H]1C#N	-1.5	0.0	.	-3.4	-0.9	.	.	.	.
COC(=O)c1ccc(NCCc2csc(-c3ccc(C)cc3)n2)c([N+](=O)[O-])c1	-0.9	1.5	-0.6	1.5	0.7	.	.	.	.
O=C(CN1C(=O)C2(OCCCO2)c2ccccc21)NCc1ccc(F)cc1	-1.3	-3.0	.	-0.6	-1.1	.	.	.	.
CN1CCN(c2ccc(NC(=O)c3ccccc3Br)cc2)CC1	-0.7	5.6	2.0	4.5	1.1	.	.	.	.
Nc1nn(-c2cccc(F)n2)cc1-c1ccccc1	1.1*	17.3*	1.6	10.6*	4.6*	12.1*	3.7*	1.9	9.3*	hgDAF12 ag=18.7*;LXRb DAF12 ctr=0.9
Cc1ccc2c(CN(C)Cc3ccccc3)cc(=O)oc2c1	0.5	13.5*	.	2.1	6.8*	6.0*	2.7	.	.	hgDAF12 ag=10.7*;LXRb DAF12 ctr=0.6
Cc1nn(-c2ccccc2)c(Cl)c1/C=N/NC(=O)c1[nH]ncc1Br	0.7	14.6*	-1.8	6.0*	12.1*	13.0*	7.3*	.	.	hgDAF12 ag=15.1*;LXRb DAF12 ctr=0.8
CCCC1NC(=O)c2cc3ccccc3cc2-n2c1nc1ccc(C)cc1c2=O (stereo not drawn)	0.2	-0.1	2.5	1.3	1.9	.	.	.	.
COc1cc2ccccc2cc1C(=O)Nc1ccc(C)cc1	1.0*	19.0*	5.9*	17.3*	1.3	.	.	0.7	11.8*	hgDAF12 ag=20.3*;LXRb DAF12 ctr=0.6
O=C(NCCN1CCc2ccccc2C1)C1CCN(S(=O)(=O)N2CCCCC2)CC1	-0.7	-2.1	0.1	-2.2	0.5	.	.	.	.
NC(=O)c1ccccc1N/C=C/C(=O)c1ccccc1	0.1	13.3*	1.5	5.2	5.8*	11.9*	5.4*	.	.	hgDAF12 ag=16.0*;LXRb DAF12 ctr=0.8
Nc1ccc(-c2nc3ccc(N)cc3s2)cc1	1.1*	19.3*	-0.9	7.5*	1.5	.	.	1.5	8.3*	hgDAF12 ag=15.8*;LXRb DAF12 ctr=1.1
